Measurements published in PubChem BioAssay.
“And” between values parts separate entries of the source, which are not always exact repeats. Identical values can stand only once. The source holds several records for some structures; these can differ, active in one and inactive in another. The source made the active and inactive calls.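 The calls were made as follows, unless noted: active = compound raises insulin release from rat beta cells at 5 mM glucose, no numeric limit stated; inactive = the rest.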

Key:
[1] = Wnt pathway potentiators raising nuclear beta-catenin – imaging, WNT3A-conditioned medium, mouse C2C12, NPC library, primary screen (AID 1117326; in the data active = nuclear beta-catenin stimulation mostly above about 4.2%, no sharp cut-off; inactive = mostly below about 10%; also: reference of the scale not given here); conditions: stronger effect = higher value
[2] = stimulators of insulin release from INS-1E, primary screen, cell-based, 5 mM glucose, NPC library (AID 1117329); conditions: rat INS-1E insulin secretion, at 10 µM, stronger effect = higher value; also: reference of the scale not given here
[3] = growth inhibition of GSK3B-pretreated HCT116 cells – cell-based, CellTiter-Glo, 0.2 to 20 µM (AID 1117336;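 active = compounds lowering colon cancer cell viability after pretreatment blocking the GSK3B kinase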); conditions: HCT116 viability after GSK3B inhibitor, at 20 µM, stronger effect = higher value
[4] = inhibition of endothelial tube formation, primary screen, imaging, VEGF stimulated, CD31 staining, tube area, NPC library (AID 1117340;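 active = compound that reduces growth-factor-driven endothelial tube area in a mixed cell culture, no cutoff stated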); conditions: VEGF-stimulated ADSC/ECFC co-culture, at 10 µM, stronger effect = higher value
[5] = GLP1 release stimulators, primary, NCI-H716, NPC library (AID 1117341;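 active = compound raises GLP1 secretion from the human gut endocrine cells, with no numeric limit stated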; also: reference of the scale not given here); conditions: NCI-H716 cells, at 10 µM, stronger effect = higher value
[6] = HCT116 colon cancer cell growth inhibition, primary screen, CellTiter-Glo luminescence, NPC library (AID 1117342;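 active = compounds that lower survival of HCT116 colon cancer cells in the luminescence readout, no numeric limit stated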); conditions: at 20 µM (top of the series)
[7] = reduced SW480 viability measured with CellTiter-Glo, NPC library, primary (AID 1117343;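 active = compounds that lower viability of the colon cancer cells in the luminescence readout, with no numeric limit stated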); conditions: CellTiter-Glo luminescence; at 20 µM (top of the series)
[8] = NPC library primary testing for decreased DLD-1 cell viability via CellTiter-Glo (AID 1117346;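 active = compounds that lower survival of DLD-1 colon cancer cells in the luminescence readout, no cutoff given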); conditions: DLD-1 viability, CellTiter-Glo luminescence; at 20 µM (top of the series)

| SMILES | nuclear beta-catenin stimulation ([1]; at 10 µM) | nuclear beta-catenin stimulation ([1]; stimulation, at 2 µM) | insulin secretion stimulation [2] | viability decrease [3] | tube area decrease [4] | GLP1 secretion stimulation [5] | inhibition of viability [6] | viability decrease (inhibition) [7] | viability decrease (inhibition) [8] |
| --- | --- | --- | --- | --- | --- | --- | --- | --- | --- |
| CN(C)CCOc1ccccc1Cc1ccccc1 | -1.8% (inactive) | 2.3% | 22% (active) | -14% (inactive) | 4.9% (inactive) | -5.1% (inactive) | 11.4% (inactive) | 34% (inactive) | 0.8% (inactive) |
| CC(C)=CCC1C(=O)N(c2ccccc2)N(c2ccccc2)C1=O | -0.3% (inactive) | 0.3% | -1.2% (inactive) | 45.1% (inactive) | 8.8% (inactive) | -1.5% (inactive) | -4.6% (inactive) | 78.1% (active) | 26.2% (inactive) |
| C[C@H]1NCc2cc(-c3ccc4c(=O)c(C(=O)O)cn(C5CC5)c4c3OC(F)F)ccc21 | 4.5% (inactive) | 1.3% | 0.3% (inactive) | 2.4% (inactive) | 9.5% (inactive) | -0.7% (inactive) | 20.1% (inactive) | -3.4% (inactive) | 2.9% (inactive) |
| CO[C@@]1(NC(=O)CSC[C@@H](N)C(=O)O)C(=O)N2C(C(=O)O)=C(CSc3nnnn3C)CS[C@@H]21 | 0.6% (inactive) | -1.7% | 2.6% (inactive) | 4.5% (inactive) | -11.8% (inactive) | -0.5% (inactive) | -0.6% (inactive) | -15.3% (inactive) | 3.1% (inactive) |
| O=C1Nc2ccccc2C1(c1ccc(O)cc1)c1ccc(O)cc1 | -0.4% (inactive) | -1.6% | 0.6% (inactive) | 54.5% (active) | 16.2% (inactive) | 5.4% (inactive) | 71.7% (active) | 38.2% (inactive) | 56.5% (active) |
| C[C@H]1C[C@H](O)c2ccsc2S1(=O)=O | 0.6% (inactive) | 2.7% | -0.8% (inactive) | -1.3% (inactive) | 1.2% (inactive) | 1% (inactive) | 4.1% (active) | -6.2% (inactive) | -4% (inactive) |
| Cc1cccc(C)c1NC(=O)c1cc(S(N)(=O)=O)c(Cl)cc1O | -1.8% (inactive) | 0.7% | -1.9% (inactive) | -8.6% (inactive) | -2.4% (inactive) | -2.3% (inactive) | -3.4% (inactive) | 3.4% (inactive) | -5.4% (inactive) |
| O=C(CN1CCNCC1)NC1CCCCC1 | -0.7% (inactive) | 0.3% | 5% (inactive) | -3.9% (inactive) | 13.7% (inactive) | 1% (inactive) | 7.2% (inactive) | 16.3% (inactive) | 4.5% (active) |
| CCCCN1CCCC[C@H]1C(=O)Nc1c(C)cccc1C | 0.3% (inactive) | 0.4% | 25.7% (active) | 26.6% (inactive) | -20.3% (inactive) | 2.9% (inactive) | 23.7% (inactive) | 21.1% (inactive) | 23.1% (inactive) |
| O=S(c1cc(Cl)cc(Cl)c1O)c1cc(Cl)cc(Cl)c1O | -0.5% (inactive) | -1.3% | 4.7% (inactive) | 110% (active) | 92.8% (active) | 27.8% (active) | 112% (active) | 126% (active) | 101% (active) |
| c1ccc2sc(SN3CCOCC3)nc2c1 | 0.5% (inactive) | 2.1% | -2.6% (inactive) | 2.05% (inactive) | 18.9% (inactive) | -0.9% (inactive) | -10.4% (inactive) | 110% (active) | 6.4% (inactive) |
| Cc1ccc(C(=O)C(=O)O)cc1C | 1% (inactive) | 1.8% | 2.9% (inactive) | -10.8% (inactive) | -6.7% (inactive) | -3.1% (inactive) | -6.7% (inactive) | 17.4% (inactive) | -5% (inactive) |
| CCCCCCCC[N+](C)(C)CCCCCCCC | -3.8% (inactive) | 34.4% | -3% (inactive) | 99.5% (active) | 108% (active) | -2.7% (inactive) | 99.6% (active) | 102% (active) | 101% (active) |
| Cc1ccc2c(n1)Oc1ccc(C(C)C(=O)OCC(=O)N(C)C)cc1C2 (stereo not drawn) | 0.6% (inactive) | -2.8% | 1.8% (inactive) | 28.6% (inactive) | -10% (inactive) | 3.6% (inactive) | 20.4% (inactive) | -3.8% (inactive) | -1.1% (inactive) |
| OC[C@@H](O)[C@H](O)[C@H](O)[C@@H](O)CO | 0.7% (inactive) and 2.5% (inactive) | -0.3% and 1% | 0.1% (inactive) and 1.8% (inactive) | -25.2% (inactive) and 11.4% (inactive) | 3.7% (inactive) and 50.5% (active) | 0.3% (inactive) and -1.2% (inactive) | -3.33% (inactive) and -2.5% (inactive) | 4.1% (inactive) and 1.5% (inactive) | -1.5% (inactive) and -4.9% (inactive) |
| Cc1c(C)c2c(c(C)c1OC(=O)CCC(=O)O)CC[C@@](C)(CCC[C@H](C)CCC[C@H](C)CCCC(C)C)O2 | -0.9% (inactive) | -0.6% | 2.6% (inactive) | 36.4% (inactive) | 61.9% (active) | -3.2% (inactive) | 54.9% (active) | 75% (active) | 66% (active) |

| SMILES | nuclear beta-catenin stimulation ([1]; at 10 µM) | nuclear beta-catenin stimulation ([1]; stimulation, at 2 µM) | insulin secretion stimulation [2] | viability decrease [3] | tube area decrease [4] | GLP1 secretion stimulation [5] | inhibition of viability [6] | viability decrease (inhibition) [7] | viability decrease (inhibition) [8] |
| --- | --- | --- | --- | --- | --- | --- | --- | --- | --- |
| CCCCCC1Nc2cc(C(F)(F)F)c(S(N)(=O)=O)cc2S(=O)(=O)N1 (stereo not drawn) | 0.5% (inactive) | -0.2% | 2% (inactive) | 13.4% (inactive) | 9.2% (inactive) | -0.1% (inactive) | 43% (inactive) | 0.7% (inactive) | 31.7% (inactive) |
| c1ccc2[nH]ccc2c1 | 0.4% (inactive) | 3% | -2.8% (inactive) | -4.45% (inactive) | 10.7% (inactive) | 1.9% (inactive) | -34.9% (inactive) | 23.7% (inactive) | 6.25% (inactive) |
| CCCCC(CC)COC(=O)/C=C/c1ccc(OC)cc1 (stereo not drawn) | -1.6% (inactive) | -0.8% | 2.6% (inactive) | 5.9% (inactive) | 3.3% (inactive) | 0.8% (inactive) | 15.9% (inactive) | -7.2% (inactive) | 3.7% (inactive) |
| Cc1c(F)cc2c(=O)c(C(=O)O)cn3c2c1CCC3C (stereo not drawn) | 1.9% (inactive) | 1.5% | -1.9% (inactive) | -181% (inactive) | -28% (inactive) | 1.5% (inactive) | 0.65% (inactive) | -16.3% (inactive) | -3% (inactive) |
| CC(CC1c2ccccc2CCc2ccccc21)CN(C)C (stereo not drawn) | -1% (inactive) | 0.4% | 29.8% (active) | 34.8% (inactive) | 9.8% (inactive) | -1.9% (inactive) | 44.4% (active) | 84.4% (active) | 87.7% (active) |
| CCc1ccc(C(=O)C(C)CN2CCCCC2)cc1 (stereo not drawn) | -0.3% (inactive) | -0.1% | 14.3% (inactive) | -4.9% (inactive) | -30.1% (inactive) | -1.5% (inactive) | 19.2% (inactive) | 7.4% (inactive) | -0.2% (inactive) |
| Clc1ccccc1-c1nc(-c2ccncc2)no1 | -0.3% (inactive) | 0.5% | -2.3% (inactive) | 3.6% (inactive) | 23.5% (inactive) | -2.9% (inactive) | 18.1% (inactive) | 8.4% (inactive) | -2.9% (inactive) |
| CCN(CC)C(=O)C1CN2CCc3cc(OC)c(OC)cc3C2CC1OC(C)=O (stereo not drawn) | -1.5% (inactive) | 1.3% | 3.5% (inactive) | -0.1% (inactive) | 1.2% (inactive) | 10.9% (inactive) | 17.1% (inactive) | 6.1% (inactive) | -4.5% (inactive) |
| CC(C)[N+](C)(C)CC(O)COc1cccc2ccccc12 (stereo not drawn) | -2.3% (inactive) | -0.7% | 2.4% (inactive) | 7.2% (inactive) | -21% (inactive) | 3% (inactive) | 34.1% (inactive) | -0.7% (inactive) | 5.7% (inactive) |
| C[C@H]1C[C@H]2[C@@H]3CCC4=CC(=O)C=C[C@]4(C)[C@@]3(Cl)[C@@H](O)C[C@]2(C)[C@@]1(O)C(=O)CO | 0.9% (inactive) | 0.5% | 6.9% (inactive) | -136% (inactive) | 14.4% (inactive) | -0.3% (inactive) | 15.8% (inactive) | 70.7% (active) | 13.2% (inactive) |
| Cc1ncc(COP(=O)(O)O)c(C=O)c1O | -1.1% (inactive) | -0.2% | -0.8% (inactive) | 9.5% (inactive) | -0.4% (inactive) | -1.1% (inactive) | 4.63% (inactive) | -1.4% (inactive) | 3.4% (inactive) |
| NS(=O)(=O)c1ccc(Cl)c(S(N)(=O)=O)c1 | -2.3% (inactive) | -1% | -1.3% (inactive) | -4.9% (inactive) | 12.2% (inactive) | -0.9% (inactive) | -6% (inactive) | -5.6% (inactive) | -7.1% (inactive) |
| O=C1CC2(CCCC2)CC(=O)N1 | -0.8% (inactive) | -1.2% | 0.4% (inactive) | -4% (inactive) | -10.3% (inactive) | -1.6% (inactive) | 7.1% (inactive) | 2.5% (inactive) | -2.4% (inactive) |
| C[C@H](CCC(=O)O)[C@H]1CC[C@H]2[C@@H]3CC[C@@H]4C[C@H](O)CC[C@]4(C)[C@@H]3C[C@H](O)[C@]12C | -0.7% (inactive) | -1.1% | 1% (inactive) | 37.6% (inactive) | 0% (inactive) | -5% (inactive) | 57% (active) | 35.7% (inactive) | 9.8% (active) |
| CC(=O)CCC(=O)O | -1.6% (inactive) | -1.3% | 2% (inactive) | -4.6% (inactive) | 0.2% (inactive) | -2.2% (inactive) | -6.13% (inactive) | 20% (inactive) | -8.6% (inactive) |
| CC(C)(C)C(=O)OCOC(=O)C1N2C(=O)CC2S(=O)(=O)C1(C)C (stereo not drawn) | -1.1% (inactive) | 1% | 1.4% (inactive) | 10.9% (inactive) | -21.6% (inactive) | -1.3% (inactive) | -4.1% (inactive) | -22.3% (inactive) | 4% (inactive) |
